Consider 16 compounds from ChEMBL document CHEMBL4513152, “CO-ADD screening of Yantai University (China) compounds”.

Results with a measured potency or affinity are listed apart.

In test [1] the test system is Staphylococcus aureus. The note with it: Concentration 32 ug.mL-1; ASSAY_TEST Inhibition of Bacterial Growth; detection method Absorption (OD600); MEDIA CAMHB; plate type 384well; NBS; CORNING #3640; time 18 hr.
Test [2] concerns Escherichia coli. The following applies: Concentration 32 ug.mL-1; ASSAY_TEST Inhibition of Bacterial Growth; detection method Absorption (OD600); MEDIA CAMHB; plate type 384well; NBS; CORNING #3640; time 18 hr.

`CC(=O)O[C@H]1C[C@@]2(C)C(CC(=O)C3[C@@]4(C)CCC(=O)[C@@H](C)C4CC[C@@]32C)/C1=C(\CCC=C(C)C)C(=O)OCc1ccccc1` (some centres not stated): the Inhibition in test [1] is 29.92%; in test [2] it was -4.11%.

With `CC(=O)O[C@H]1C[C@@]2(C)C(C[C@@H](O)C3[C@@]4(C)CC[C@@H](OC(=O)CCCCO[N+](=O)[O-])[C@@H](C)C4CC[C@@]32C)/C1=C(\CCC=C(C)C)C(=O)OCc1ccccc1` (some centres not stated), the figures for the Inhibition in test [1] and in test [2] were 9.5% and -4.08%, respectively.

With `CC(=O)O[C@H]1C[C@@]2(C)C(C[C@@H](O)C3[C@@]4(C)CC[C@@H](OC(=O)c5ccccc5C(=O)Nc5cccc(N)c5)[C@@H](C)C4CC[C@@]32C)/C1=C(\CCC=C(C)C)C(=O)OCc1ccccc1` (some centres not stated), the results for the Inhibition in test [1] and in test [2] were 1.65% and -0.14%, respectively.

`CC(=O)O[C@H]1C[C@@]2(C)C(C[C@@H](O)C3[C@@]4(C)CC[C@@H](O)[C@@H](C)C4CC[C@@]32C)/C1=C(\CCC=C(C)C)C(=O)On1nnc2ccccc21` (some centres not stated): the Inhibition in test [1] was 73.87%; in test [2], -6.08%.

Take `CC(=O)O[C@H]1C[C@@]2(C)C(C[C@@H](O)C3[C@@]4(C)CC[C@@H](OC(=O)C(N)CC(C)C)[C@@H](C)C4CC[C@@]32C)/C1=C(\CCC=C(C)C)C(=O)OCc1ccccc1` (some centres not stated): the Inhibition is recorded as -0.87% in test [1] and -4.43% in test [2].

On to `CC(=O)O[C@H]1C[C@@]2(C)C(C[C@@H](O)C3[C@@]4(C)CC[C@@H](OC(=O)C(C)N)[C@@H](C)C4CC[C@@]32C)/C1=C(\CCC=C(C)C)C(=O)OCc1ccccc1` (some centres not stated), for which the Inhibition in test [1] is 32.79%; in test [2] it was -12.12%.

Regarding `CC(=O)O[C@H]1C[C@@]2(C)C(C[C@@H](O)C3[C@@]4(C)CC[C@@H](OC(=O)CCC(=O)Oc5ccc(CCO[N+](=O)[O-])cc5)[C@@H](C)C4CC[C@@]32C)/C1=C(\CCC=C(C)C)C(=O)OCc1ccccc1` (some centres not stated), the figures for the Inhibition in test [1] and in test [2] were -9.31% and -12.6%, respectively.

Consider `CC(=O)O[C@H]1C[C@@]2(C)C(C[C@@H](O)C3[C@@]4(C)CC[C@@H](OC(=O)c5ccccc5C(=O)Oc5ccc(CCO[N+](=O)[O-])cc5)[C@@H](C)C4CC[C@@]32C)/C1=C(\CCC=C(C)C)C(=O)OCc1ccccc1` (some centres not stated), for which the Inhibition in test [1] was -1.26%; in test [2], -6.53%.

On to `CC(=O)O[C@H]1C[C@@]2(C)C(C[C@@H](O)C3[C@@]4(C)CC[C@@H](OC(=O)CCC(=O)OCCc5ccc(OCCO[N+](=O)[O-])cc5)[C@@H](C)C4CC[C@@]32C)/C1=C(\CCC=C(C)C)C(=O)OCc1ccccc1` (some centres not stated), for which the Inhibition in test [1] is -0.26%; in test [2], -8.83%.

On to `CC(=O)O[C@H]1C[C@@]2(C)C(C[C@@H](O)C3[C@@]4(C)CC[C@@H](O)[C@@H](C)C4CC[C@@]32C)/C1=C(\CCC=C(C)C)C(=O)OCc1ccccc1` (some centres not stated), for which the Inhibition is reported as 36.65% in test [1] and -11.95% in test [2].

On to `CC(=O)O[C@H]1C[C@@]2(C)C(C[C@@H](O)C3[C@@]4(C)CC[C@@H](OC(=O)c5ccccc5C(=O)Nc5ccc(N)cc5)[C@@H](C)C4CC[C@@]32C)/C1=C(\CCC=C(C)C)C(=O)OCc1ccccc1` (some centres not stated), for which the figures for the Inhibition in test [1] and in test [2] were 7.06% and 1.09%, respectively.

In the case of `CC(=O)O[C@H]1C[C@@]2(C)C(CC(=O)C3[C@@]4(C)CC[C@@H](OC(=O)CCCCCO[N+](=O)[O-])[C@@H](C)C4CC[C@@]32C)/C1=C(\CCC=C(C)C)C(=O)OCc1ccccc1` (some centres not stated), the Inhibition in test [1] is recorded as 5.71%; in test [2], -2.8%.

`CC(=O)O[C@H]1C[C@@]2(C)C(C[C@@H](O)C3[C@@]4(C)CC[C@@H](OC(=O)CCC(=O)O)[C@@H](C)C4CC[C@@]32C)/C1=C(\CCC=C(C)C)C(=O)OCc1ccccc1` (some centres not stated): the Inhibition in test [1] came out at 44.88%; in test [2], 10.14%.

On to `CC(=O)O[C@H]1C[C@@]2(C)C(C[C@@H](O)C3[C@@]4(C)CC[C@@H](OC(=O)C(N)C(C)C)[C@@H](C)C4CC[C@@]32C)/C1=C(\CCC=C(C)C)C(=O)OCc1ccccc1` (some centres not stated), for which the results for the Inhibition in test [1] and in test [2] were -9.9% and -10.45%, respectively.

`CC(=O)O[C@H]1C[C@@]2(C)C(C[C@@H](O)C3[C@@]4(C)CC[C@@H](OC(=O)CO[N+](=O)[O-])[C@@H](C)C4CC[C@@]32C)/C1=C(\CCC=C(C)C)C(=O)OCc1ccccc1` (some centres not stated): the Inhibition was found to be 5.41% in test [1] and 4.14% in test [2].

On to `CC(=O)O[C@H]1C[C@@]2(C)C(C[C@@H](O)C3[C@@]4(C)CC[C@@H](O)[C@@H](C)C4CC[C@@]32C)/C1=C(\CCC=C(C)C)C(=O)Oc1ccc(CCO[N+](=O)[O-])cc1` (some centres not stated), for which the Inhibition is recorded as 23.19% in test [1] and -3.14% in test [2].

In general, Inhibition refers to the change of the read-out against control, counted positive when it falls.
